These compounds were tested on Akkermansia muciniphila (assay: growth AUC relative to DMSO control (median of replicates) (fraction); higher = more growth (less inhibition), active = hit call of the paper). Conditions: 20 µM; 24 h;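 active = AUC reduced over 20% with Padj below 0.05 in at least 2 of 3 replicates; inactive = otherwise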.
Outline: (§1)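 Area under the growth curve was normalised to the plate median of solvent-only wells, except on the industrial chemical plate, where row and column medians were used. Curves came from gut bacterial monocultures grown anaerobically at 37 °C in mGAM with 20 µM compound (1% DMSO), starting at OD600 0.05 and read at OD600 every hour for 24 h. The minimum OD of each curve was set to 0, and values are medians of three biological replicates grown on separate days.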

Row | SMILES | growth AUC
1 | Cc1cc(C2CC2)nc(Nc2ccccc2)n1 | 0.934 (inactive)
2 | CCC(CC)Nc1c([N+](=O)[O-])cc(C)c(C)c1[N+](=O)[O-] | 1.03 (inactive)
3 | CCCSC(=O)N(CCC)CCC | 0.868 (inactive)
4 | C[C@@H](Oc1ccc(Cl)cc1Cl)C(=O)O | 1.14 (inactive)
5 | CCOP(=S)(OCC)Oc1cc(-c2ccccc2)on1 | 1.24 (inactive)
6 | O=C(O)c1cc(Cl)ccc1Cl | 0.97 (inactive)
7 | OCC(O)CCl (configuration not stated) | 1.01 (inactive)
8 | Cc1ccc2nc3sc(=O)sc3nc2c1 | 1.04 (inactive)
9 | CC(Cl)(Cl)C(=O)O | 0.869 (inactive)
10 | CCNc1nc(NC(C)C(C)C)nc(SC)n1 (configuration not stated) | 0.961 (inactive)
11 | CCCCCCCC(=O)Oc1c(I)cc(C#N)cc1I | 1.1 (inactive)
12 | COP(=S)(OC)Oc1cc(Cl)c(Br)cc1Cl | 0.9 (inactive)
13 | C=CCN=C=S | 0.98 (inactive)
14 | COC(=O)c1ccccc1S(=O)(=O)NC(=O)Nc1nc(C)cc(C)n1 | 1.07 (inactive)
15 | CNC(=O)O/N=C(\SC)C(=O)N(C)C | 1.01 (inactive)
16 | CC(Cc1ccc(C(C)(C)C)cc1)CN1CCCCC1 (configuration not stated) | 0.735 (inactive)
17 | CC1=NNC(=O)N(/N=C/c2cccnc2)C1 | 0.995 (inactive)
18 | c1ccc(-c2ccccc2)cc1 | 1.09 (inactive)
19 | CN1CSC(=S)N(C)C1 | 1.02 (inactive)
20 | COC(=O)NC(=S)Nc1ccccc1NC(=S)NC(=O)OC | 1.04 (inactive)
21 | C=CC1(C)OC(=O)N(c2cc(Cl)cc(Cl)c2)C1=O (configuration not stated) | 1.02 (inactive)
22 | ClC1=C(Cl)C2(Cl)C3C4C=CC(C4)C3C1(Cl)C2(Cl)Cl (configuration not stated) | 1.11 (inactive)
23 | CC(C)OP(=O)(OC(C)C)SCc1ccccc1 | 1.12 (inactive)

Each compound was assayed on Bacteroides caccae in the same assay as above. Conditions: 20 µM; 24 h.
Outline: as §1

Row | SMILES | growth AUC
24 | CCC(C)(c1ccc(O)cc1)c1ccc(O)cc1 | 0.989 (inactive)
25 | C[n+]1ccc(-c2cc[n+](C)cc2)cc1.O.[Cl-].[Cl-] | 0.846 (inactive)
26 | C=CCC1=C(C)C(OC(=O)C2C(C=C(C)C)C2(C)C)CC1=O (mixture of isomers) | 0.96 (inactive)
27 | CCOP(=S)(OCC)SCS(=O)CC (configuration not stated) | 0.99 (inactive)
28 | CC1=C(C(=O)Nc2ccccc2)SCCO1 | 1.02 (inactive)
29 | CC(C)Nc1nc(Cl)nc(NC(C)C)n1 | 0.825 (inactive)
30 | CNC(=O)Oc1cc(C)cc(C(C)C)c1 | 0.969 (inactive)
31 | C=CCN(CC=C)C(=O)C(Cl)Cl | 1.02 (inactive)
32 | CCS(=O)Cc1ccccc1OC(=O)NC (configuration not stated) | 0.98 (inactive)
33 | CNC1=C(c2cccc(C(F)(F)F)c2)C(=O)C(c2ccccc2)O1 (configuration not stated) | 1.02 (inactive)
34 | CC/C(=N\OC/C=C/Cl)C1=C(O)CC(C2CCOCC2)CC1=O (configuration not stated) | 0.993 (inactive)
35 | CC(COc1ccc(Oc2ccccc2)cc1)Oc1ccccn1 (configuration not stated) | 0.949 (inactive)
36 | COCCOC(=O)C(C#N)(C(=O)c1ccccc1C(F)(F)F)c1ccc(C(C)(C)C)cc1 (configuration not stated) | 0.937 (inactive)
37 | O=c1oc2ccccc2c(O)c1C1CC(c2ccc(OCc3ccc(C(F)(F)F)cc3)cc2)Cc2ccccc21 (mixture of isomers) | 0.919 (inactive)
38 | CN(C)C1CSSSC1.O=C(O)C(=O)O | 0.98 (inactive)
39 | OC(c1ccc(Cl)cc1)(c1ccc(Cl)cc1)C(Cl)(Cl)Cl | 0.962 (inactive)
40 | Cc1cc(C2CC2)nc(Nc2ccccc2)n1 | 0.979 (inactive)
41 | CCC(CC)Nc1c([N+](=O)[O-])cc(C)c(C)c1[N+](=O)[O-] | 0.888 (inactive)
42 | CCCSC(=O)N(CCC)CCC | 0.991 (inactive)
43 | C[C@@H](Oc1ccc(Cl)cc1Cl)C(=O)O | 0.98 (inactive)

Row | SMILES | growth AUC
44 | CCOP(=S)(OCC)Oc1cc(-c2ccccc2)on1 | 0.984 (inactive)
45 | O=C(O)c1cc(Cl)ccc1Cl | 0.998 (inactive)
46 | OCC(O)CCl (configuration not stated) | 1.01 (inactive)
47 | Cc1ccc2nc3sc(=O)sc3nc2c1 | 0.982 (inactive)
48 | CC(Cl)(Cl)C(=O)O | 1.05 (inactive)
49 | CCNc1nc(NC(C)C(C)C)nc(SC)n1 (configuration not stated) | 1.01 (inactive)
50 | CCCCCCCC(=O)Oc1c(I)cc(C#N)cc1I | 0.886 (inactive)
51 | COP(=S)(OC)Oc1cc(Cl)c(Br)cc1Cl | 0.961 (inactive)
52 | C=CCN=C=S | 0.968 (inactive)
53 | COC(=O)c1ccccc1S(=O)(=O)NC(=O)Nc1nc(C)cc(C)n1 | 0.962 (inactive)
54 | CNC(=O)O/N=C(\SC)C(=O)N(C)C | 0.999 (inactive)
55 | CC(Cc1ccc(C(C)(C)C)cc1)CN1CCCCC1 (configuration not stated) | 0.963 (inactive)
56 | CC1=NNC(=O)N(/N=C/c2cccnc2)C1 | 1.01 (inactive)
57 | c1ccc(-c2ccccc2)cc1 | 0.985 (inactive)
58 | CN1CSC(=S)N(C)C1 | 1.01 (inactive)
59 | COC(=O)NC(=S)Nc1ccccc1NC(=S)NC(=O)OC | 0.99 (inactive)
60 | C=CC1(C)OC(=O)N(c2cc(Cl)cc(Cl)c2)C1=O (configuration not stated) | 0.985 (inactive)
61 | ClC1=C(Cl)C2(Cl)C3C4C=CC(C4)C3C1(Cl)C2(Cl)Cl (configuration not stated) | 1.02 (inactive)
62 | CC(C)OP(=O)(OC(C)C)SCc1ccccc1 | 0.976 (inactive)

Source: the supplement of paper PMC12669032
